Assay results as given in PubChem BioAssay (Tox21).
Calls of active or inactive are those of the source. Calls follow the shape of the dose curve; as a rule, active = well fitted curve in the direction sought with a large enough effect in the repeat runs; inconclusive = weak or mixed curves; inactive = flat fitted curve, though single readings scatter.

experiment: qHTS assay to test for compound auto fluorescence at 535 nm (green) in HEK293 cell free culture (AID 720682); conditions: cell-free medium, green autofluorescence 485/535 nm, hits give high values; series mostly up to 91.3 µM; activity change: at the top concentration
From the text: U.S. Tox21 Program National Center for Advancing Translational Sciences [NCATS] NIH Chemical Genomics Center [NCGC] U.S. Environmental Protection Agency [EPA] National Institutes of Environmental Health Sciences [NIEHS] National Toxicology Program [NTP] U.S. Food and Drug Administration [FDA] Tox21 Assay Overview: Compound auto fluorescence often interferes with screening of the compound library against various biological targets and signaling pathways. Some of these compounds may have fluorophoric properties. Such properties may interfere with the assay outputs resulting in false positives and/or negatives. To decrease such complications and ensure the compound activities are relevant in terms of biological response, the Tox21 10K compound library was screened for auto fluorescence. From the fluorophores used as reporter signals in our screening assays, the auto fluorescence equivalencies of compounds against three fluorophores have been evaluated: Triamterene, Fluorescein and Rose Bengal sodium for blue, green and red fluorescence, respectively. The fluorescence intensities were measured using Excitation/Emission wavelengths at 405/460nm, 485/535nm and 540/590nm for blue, green and red labels, respectively. This assay includes the green fluorescence data.
Tox21 Assay Protocol Summary: 5 uL of culture medium (DMEM containing 10% FBS) per well was dispensed into black wall/clear bottom 1536-well plates using a Multidrop Combi Dispenser (ThermoFisher Scientific, Waltham, MA). After 23 nL compound or DMSO vehicle was transferred into assay plate by a pintool work station (Kalypsys, San Diego, CA), fluorescence intensities in the assay plates were measured by an Envision (PerkinElmer, Shelton, CT) plate reader using three labels for measuring blue, green and red fluorescence at […] 460, 535 and 590nm respectively.
% is scaled to controls: 0 for no effect and ±100 for the full control effect.

SMILES	activity change	outcome
COc1ccc(C(=O)N2CCN(CC(=O)N3CCOCC3)CC2)cc1	0.0045% [at 46 µM] (inactive)	–
CCCCc1ncc(/C=C(\Cc2cccs2)C(=O)O)n1Cc1ccc(C(=O)O)cc1	0.0502% [at 46 µM] (inactive)	–
C/C(=C(\CCOP(=O)(O)O)SC(=O)c1ccccc1)N(C=O)Cc1cnc(C)nc1N	0.0312% [at 18.6 µM] (inactive)	–
c1ccc(CNCCNCc2ccccc2)cc1	-0.0817% [at 46 µM] (inactive)	–
CCCCCCCC/C=C\CCCCCCCC(=O)OCC	-0.0204% (inactive)	–
CC(CC=O)c1ccccc1 (stereo not given)	0.0267% (inactive)	–
COc1cc(C(=O)OCCCN2CCCN(CCCOC(=O)c3cc(OC)c(OC)c(OC)c3)CC2)cc(OC)c1OC	-0.0402% [at 46 µM] (inactive)	–
CC(CSC(=O)c1ccccc1)C(=O)N1C[C@@H](Sc2ccccc2)C[C@H]1C(=O)O (stereo not given in full)	0.0268% [at 46 µM] (inactive)	–
CCO[Si](CCCCl)(OCC)OCC	-0.005% (inactive)	–
O=C1OC(=O)C2C3C=CC(C3)C12 (stereo not given)	-0.135% (inactive)	–
O=C(O)C1(C(=O)Nc2ccc(Cl)cc2Cl)CC1	-0.0845% (inactive)	–
O=C(c1ccc(F)cc1)C1CCN(CCn2c(=S)[nH]c3ccccc3c2=O)CC1	-0.0343% [at 46 µM] (inactive)	–
Nc1ccccc1S(=O)(=O)c1ccccc1	-0.0289% (inactive)	–
C[Si](C)(CCCN)O[Si](C)(C)CCCN	-0.229% (inactive)	–
Cc1cccc(C)c1NC(=O)CN(CC(=O)O)CC(=O)O	-0.022% [at 46 µM] (inactive)	–
CCCCCCCCCCO[C@@H]1O[C@H](CO)[C@@H](O)[C@H](O)[C@H]1O	0.0095% (inactive)	–
CN1CCN(C(c2ccccc2)c2ccccc2)CC1	0.0291% [at 18.6 µM] (inactive)	–
Nc1cc(C(=O)O)c(O)c(S(=O)(=O)O)c1	0.406% (inactive)	–
CCCCCC[C@@H](O)C/C=C\CCCCCCCC(=O)OC	0.0256% (inactive)	–
CCC(C)O (stereo not given)	0.0331% [at 95.7 µM] (inactive)	–

SMILES	activity change	outcome
O=S(c1cc(Cl)cc(Cl)c1O)c1cc(Cl)cc(Cl)c1O	0.0349% [at 46 µM] (inactive)	–
O=C1CCC(=O)O1	0.0958% (inactive)	–
OC[C@H]1O[C@@H](OCCc2ccc(O)cc2)[C@H](O)[C@@H](O)[C@@H]1O	0.0447% [at 46 µM] (inactive)	–
CC(C)(C)OCC1CO1 (stereo not given)	-0.0185% [at 95.7 µM] (inactive)	–
CCCCC	–	inactive
CC(=O)[O][Al]	-0.0266% [at 95.7 µM] (inactive)	–
CCC(=O)O[C@]1(C(=O)CCl)[C@@H](C)C[C@H]2[C@@H]3CCC4=CC(=O)C=C[C@]4(C)[C@@]3(F)[C@@H](O)C[C@@]21C	-0.0135% [at 46 µM] (inactive)	–
O=C(O)c1ccco1	0.023% (inactive)	–
O=C(Nc1ccc(S(=O)(=O)N2CCOCC2)cc1)c1cc(Cl)ccc1NS(=O)(=O)c1ccc(Cl)s1	0.0326% [at 46 µM] (inactive)	–
ClCCOCCOCCCl	-0.0705% (inactive)	–
Nc1cccc([N+](=O)[O-])c1	0.0222% (inactive)	–
CC(=O)c1ccc2c(c1)N(CCCN(C)C)c1ccccc1S2	-0.283% [at 18.6 µM] (inactive)	–
CC(C)OC(=O)C(C)N(C(=O)c1ccccc1)c1ccc(F)c(Cl)c1 (stereo not given)	0.086% (inactive)	–
CN(C)c1ccc(C(c2ccccc2)c2ccc(N(C)C)cc2)cc1	-0.0979% (inactive)	–
C/C=C/C=C/CO	-0.0069% (inactive)	–
Brc1c2ccccc2c(Br)c2ccccc12	-0.0415% [at 3.72 µM] (inactive)	–
CCOc1ccc(N=Nc2ccc(/C=C/c3ccc(N=Nc4ccc(OCC)cc4)cc3S(=O)(=O)O)c(S(=O)(=O)O)c2)cc1	-0.36% (inactive)	–
C1CCCNCCC1	-0.38% (inactive)	–
NCc1ccccc1Sc1ccccc1CO	-0.0404% [at 46 µM] (inactive)	–
CC(=O)OC[C@H]1O[C@@H](n2ncc(=O)[nH]c2=O)[C@H](OC(C)=O)[C@@H]1OC(C)=O	-0.0055% [at 46 µM] (inactive)	–
